# Results taken from ChEMBL document CHEMBL3988442, “University of Dundee, Small-Polar-MMV Screening Library” (2021).
# The campaign covered roughly 48,000 compounds. About 13,000 (27%) showed an effect of 50% or more. The list shows a part of the results.
# System: Wolbachia pipientis
# Test: Anti-Wolbachia Cell-Based Screen
# Type: functional
# Parameters: scale not given: in the data most compounds retested in dose-response had high values
# Details: 5 µM
row,SMILES,Percent Effect
1,Cl.Cl.O[C@@H]1C[C@@](CNCc2ccc(F)cc2)(COc2cccnc2)C[C@@H]1O,-10.51%
2,CC(C)(C)NC(=O)CNC(=O)CCc1ccccc1Br,12.72%
3,Cc1ccc2c(C)c(C(=O)NCCc3csc(N)n3)oc2c1,32.42%
4,O=c1[nH]c(=O)n(CC(O)c2ccccc2Cl)cc1Cl (stereo not given),-2.887%
5,CCN1CCCC(c2c(-c3ccccc3)ncn2CCCO)C1 (stereo not given),-4.818%
6,Cc1ccc(CN2C(=O)CC[C@]23CC[C@@H](NC2CCOC2)CC3)cc1.O=C(O)C(F)(F)F (stereo not given in full),-29.75%
7,Cc1nc(CN2CCC(CNC(=O)C3(C)CCCC3)CC2)oc1C,-9.195%
8,CNc1oc(-c2ccc(OC)c(S(=O)(=O)N3CCCCC3)c2)nc1C#N,-6.371%
9,CN(Cc1nccn1C)C(=O)c1cccc(CCC(C)(C)O)c1,-1.939%
10,N#Cc1cccc(S(=O)(=O)NC(=O)COCC(F)(F)F)c1,-9.311%
11,CC(C)c1nncn1CCNC(=O)c1ccc(Cl)cc1O,126.8%
12,COC(=O)CC1CCN(C(=O)c2ccc(-n3nnnc3C)cc2)CC1,129.7%
13,CC(C)n1nc2c(cc1=O)CN(Cc1ccc(-n3cccn3)cc1)CC2,0.8403%
14,O=C(O)C(F)(F)F.O=C(O)C(F)(F)F.c1c(CN2CCCC2)nc2n1CCN(CC1CC1)C2,-6.407%
15,CC(=O)N(Cc1noc(C)n1)C1CCN(Cc2cccc(C#N)c2)C1 (stereo not given),124.3%
16,N#Cc1ccc(NCc2cc3n(n2)CCCN(C(=O)C2CCC2)C3)nc1,102.7%
17,CC(C)n1nc(CN(C)C)c2c1CN(C(=O)CC1CC1)CC2.O=C(O)C(F)(F)F,-12.31%
18,O=C(C1CCOCC1)N1C[C@H]2CCC[C@@]2(COCc2ccccn2)C1,98.54%
19,CCOCCn1c(=O)n(CCC(C)C)c2ncc(C(=O)O)cc21,-3.937%
20,CN(C)c1ccc(CC(=O)N2CCOCC(O)C2)cc1 (stereo not given),-50.44%
21,Fc1ccccc1C(CNc1ccncn1)N1CCCC1 (stereo not given),123.2%
22,O=C(c1cnc2c(cnn2C2CCCC2)c1)N1CCCSCC1,112.1%

row,SMILES,Percent Effect
1,O=C(O)C(F)(F)F.O=C(O)C(F)(F)F.O=C(c1ccncc1)N1CC[C@@H]2[C@@H](CC1)OCCN2c1cccnc1,-4.707%
2,CC(c1ccco1)N(C)C(=O)NCCOc1ccc(C#N)cc1 (stereo not given),99.5%
3,CCOc1ccccc1CC(=O)N1C[C@H](C2CC2)[C@@H](N)C1,104.9%
4,Cc1nnc(NC(=O)NCc2ccoc2)s1,74.81%
5,CC(NC(=O)Cc1ccccc1F)(C(N)=O)c1cccc(Cl)c1 (stereo not given),85.68%
6,CCOCCC(=O)N1CCCN(Cc2csc(CC)n2)CC1,-3.622%
7,Cc1cc(=O)n(C)cc1NC(=O)Cc1cccc(F)c1,-4.709%
8,Cl.Cn1cccc1C(=O)N1CCc2c(CNS(C)(=O)=O)cncc2C1,99.59%
9,Cc1noc(C)c1C(=O)NCCc1cccs1,-0.0309%
10,O=C(NC1CCOCC1)c1cccc(C2CCCNC2)c1 (stereo not given),85.12%
11,O=C(NC[C@]1(O)CCN(Cc2ccccc2F)C[C@H]1O)c1c[nH]cn1,105%
12,N#Cc1cn(CCN2CCc3ccccc3C2)c(=O)[nH]c1=O,-7.012%
13,Cc1cc(-c2cccc(-c3ccn(CCCO)n3)c2)nc(N(C)C)n1,105.4%
14,CN(Cc1noc2c1CCCC2)C(=O)CN1C(=O)COc2ccccc21,-4.066%
15,COc1ccc(CN2CCO[C@H]3[C@H](OCCN4CCCC4)CC[C@@H]32)cc1.O=C(O)C(F)(F)F.O=C(O)C(F)(F)F,97.25%
16,CCN(CC)C(=O)Cn1c(-c2ccc(Cl)cc2)nc(C)c(CCO)c1=O,119.6%
17,O=C(c1csc(-c2ccccn2)n1)N1CCCC1Cn1cccn1 (stereo not given),108.1%
18,O=C(O)C(F)(F)F.O=C(O)C(F)(F)F.c1csc(CN2CCCn3cnc(CN4CCCC4)c3C2)c1,-7.451%
19,O=C(O)C(F)(F)F.O=C(c1nc2c(o1)CN(CC1CC1)C2)N1CCCC1,-4.032%
20,Cc1nn(C)cc1-c1ccnc(NCCN)n1,0.4357%
21,COCc1ccc(C(=O)N2CCC(c3nccn3CC3CC3)CC2)o1,-37.93%
22,CCCc1cc(=O)[nH]c(-c2cccc(CN3CCN4CCCC4C3)c2)n1 (stereo not given),-7.506%

row,SMILES,Percent Effect
1,CN(C)c1ccc(NC(=O)NCc2cccs2)cn1,-3.387%
2,CN1CCCN(c2cnn(Cc3ccncc3)c(=O)c2)CC1,-30.12%
3,CC1=C[C@@H](CN2CCC(CO)CC2)[C@H](C(C)C)C[C@H]1Cc1nnc(C)o1,-9.335%
4,CN1Cc2c(C(=O)N3CCOCC3)ncn2-c2ccccc2S1(=O)=O,-2.827%
5,COc1ccc(CN2C[C@@H](F)[C@@H](OCc3nc4ccccc4[nH]3)C2)cn1,-8.557%
6,CCOc1cc(C(=O)NS(=O)(=O)c2cccc(C#N)c2)ccc1OC,121%
7,CNc1cc(-c2cc(OC)c(OC)c(OC)c2)ncn1,63.03%
8,Cc1ccn(-c2ccc(NCc3ccnc(N4CCCCC4)c3)nn2)n1,4.336%
9,Cc1ccc(C(=O)NS(C)(=O)=O)cc1S(C)(=O)=O,-7.611%
10,CCN(C)c1ccc(CNC(=O)c2cc(C(N)=O)cs2)cc1F,-17.75%
11,Cc1ncsc1CN1C[C@@H]2COC[C@]2(COc2ccc(C#N)cn2)C1,-4.86%
12,COCCN(C)CCN1CC2(CCN(C3CCOC3)CC2)OC1=O (stereo not given),-5.724%
13,Cc1ccc(CN(C)C(=O)CN2CCCC2Cn2cncn2)cc1 (stereo not given),-14.18%
14,O=C(NCc1cccnc1)[C@H]1CC[C@@H]2[C@@H](CCN2c2ncccn2)O1.O=C(O)C(F)(F)F.O=C(O)C(F)(F)F,-7.451%
15,CC(=O)N1CCN(Cc2nnc(C(C)(C)C)o2)CC1,-8.386%
16,COc1cccc(-c2cc(CN)ccc2F)c1F,-9.579%
17,Cc1cnc2n(c1=O)C(CC(=O)NCc1cccnc1)CS2 (stereo not given),115%
18,COc1cc(CNCc2ccc(C(C)O)cc2)cc2c1OCO2 (stereo not given),0.7709%
19,Cc1cc(C(=O)N2CC(=O)Nc3cnccc32)c(Cl)cc1F,-6.598%
20,COc1cccc2c1OCC(C(=O)N1CCC(N3CCOC3=O)CC1)C2 (stereo not given),-3.402%
21,COc1ccccc1OCC(=O)NS(=O)(=O)c1ccccc1F,-1.762%
22,CCn1cc(CN2CCCN(C(=O)C3(C#N)CCCCC3)CC2)cn1,-13.94%

row,SMILES,Percent Effect
1,Cc1ccnn1CC(=O)Nc1cc(-c2ccncc2)[nH]n1,-6.833%
2,CCN(Cc1ccccc1)C(=O)CCN1CC(O)C1,89.96%
3,Cc1cnn(CC2CCCN2Cc2cc(=O)n3cccc(C)c3n2)c1 (stereo not given),6.367%
4,CCOc1ccc(C(=O)N2CCCCC2Cn2nc(C)cc2C)cn1 (stereo not given),118.2%
5,COCc1ccc(CNC(=O)CN2CCc3ccccc32)cc1,-11.7%
6,CC(C)=CCN1CCN(CCCc2ccccc2)[C@H]2CS(=O)(=O)C[C@H]21,-6.821%
7,CNC(=O)CC1CCN(Cc2nc(-c3cccc(Cl)c3)oc2C)CC1,-0.6077%
8,COc1cccc(S(=O)(=O)NC(=O)CC2CCCO2)c1 (stereo not given),94.52%
9,Cc1nnc(SC2CCN(c3sccc3C#N)C2=O)s1 (stereo not given),109.2%
10,Cc1cccc(C(=O)N2CCO[C@H]3[C@H](OCCN(C)C)CC[C@@H]32)n1,97.76%
11,CS(=O)(=O)NC1CCN(C(=O)c2[nH]c3ccc(Cl)cc3c2Cl)CC1,24.08%
12,Cn1nnc(NCc2ccc(OCc3ccc(Cl)cc3)cc2)n1,101.9%
13,CC(=O)N1CCCC(C(=O)Nc2ccccc2Cc2ccccc2)C1 (stereo not given),4.475%
14,COCCCN(Cc1cnc(C2CCCCC2)nc1)C1CCN(C)CC1,105.2%
15,O=S(=O)(C1CC1)N1CCC2(CN(c3ncccn3)C2)C1,-12.56%
16,CCc1ncc2c(n1)CN(CC(=O)NCCOc1ccccc1)CC2,-2.298%
17,O=C(O)C(F)(F)F.O=C(O)C(F)(F)F.c1cnc(N2CCCC3(CCN(c4ncccn4)C3)C2)nc1 (stereo not given),103.8%
18,CC1(C)CC(N(Cc2cccnc2)Cc2cccc(F)c2)CC(C)(C)N1.O=C(O)CC(O)(CC(=O)O)C(=O)O,152.9%
19,COc1ccnc(CNc2cc(C3CC3)ncn2)c1,-5.331%
20,CNC(=O)COC(=O)c1ccoc1CN1c2ccccc2CC1C (stereo not given),-15.23%
21,Cc1ccnc(NC(=O)c2ccc(C)o2)c1,-0.4749%
22,CC(=O)NCCC(=O)NCc1cccnc1-n1cnc2ccccc21,-3.508%

row,SMILES,Percent Effect
1,CC(C)CCn1ccc(NC2CCSC2)n1 (stereo not given),-1.669%
2,CCSc1ccc(C(=O)N2CCCC2C(=O)N2CCOCC2)cn1 (stereo not given),144.8%
3,Cc1nc(CCCNC(=O)c2cc(F)ccc2O)n[nH]1,85.21%
4,Cn1cc(CN2CCn3c(CNC(=O)c4cccn4C)cnc3C2)cn1.O=C(O)C(F)(F)F,-0.1323%
5,O=C(Nc1ccccc1C(=O)NCCN1CCOCC1)c1ccco1,0.2432%
6,NC(=O)N1CC(OCc2cccc3ccccc23)C1,-8.487%
7,O=c1c2c(ncn1CCO)nc1n2CCC1,3.555%
8,Cc1cc(C)n2nc(CC(=O)N3CC[C@H]4NCCC[C@]4(CO)C3)nc2n1,5.114%
9,Cc1cc(C(C)(O)CNC(=O)OC(C)(C)C)c(C)o1 (stereo not given),0.294%
10,CC(Cc1cn(CCc2n[nH]c(=O)[nH]2)nn1)c1ccccc1 (stereo not given),124.9%
11,Cn1cc(CN(Cc2ccccc2)CC(O)c2cccs2)cn1 (stereo not given),-0.3984%
12,O=C(c1ccccn1)N1CCC(S(=O)(=O)c2ccccc2)C1 (stereo not given),101.3%
13,CCS(=O)(=O)N1CCC(c2nnc(CN3CCCCCC3)n2C)CC1,-3.352%
14,CN(C)C(=O)[C@@H]1CCO[C@@H]2CCN(Cc3ccccc3)C[C@@H]21.O=C(O)C(F)(F)F,-6.959%
15,CC1CN(C(=O)NCCn2ccnc2)CCO1 (stereo not given),-11.62%
16,CC(=O)c1cc(CN2C[C@H]3CC[C@@H]2CN(Cc2c(C)noc2C)C3)cs1,0.576%
17,CNC(=O)C1CCCCN1C(=O)Cc1csc(-c2ccc(C)o2)n1 (stereo not given),7.331%
18,Cc1ccc(CN2CCC3(CC2)C(c2ccccc2)CC(=O)N3C)o1.O=C(O)C(F)(F)F (stereo not given),104.4%
19,COc1cc(N2CCC3(C2)CN(c2cccnc2)C(=O)CN3C)ncn1 (stereo not given),-13.12%
20,CCNC(=O)C1CCN(c2cc(-c3ccccc3)nc3ccnn23)C1 (stereo not given),11.77%
21,Cc1nc(C2CCCN2CC(=O)N2CCCc3ccccc32)no1 (stereo not given),-7.265%
22,CCc1nnc(SCC(=O)N2CCc3[nH]nc(C4CCC4)c3C2)o1,38.87%
